# Assay results: PubChem BioAssay (EPA / NIEHS)
# Records with an inconclusive call do not appear. Active and inactive are the calls of the source. The calls were made as follows: active = hit-call score of the fitted dose curve at least 0.9, where 1 is the maximum; inconclusive = response in the unintended direction; inactive = score below 0.9.
# Molecular target: human Opioid Receptor Delta 1 (Opiate D1), OPRD1 (gene 4985) (UniProt P41143)
# Assay: NVS_GPCR_hOpiate_D1: NovaScreen (NVS) G Protein-Coupled Receptor Assay for human Opioid Receptor Delta 1 (Opiate D1) (AID 2283280)
# Procedure, shortened: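 Membrane preparations from CHO cells bearing the human receptor were incubated 1 h with test chemical, and bound radioligand was counted after filtration. Actives from 25 uM duplicate screening were retested in concentration-response.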
# Chain of human Opioid Receptor Delta 1 (Opiate D1), OPRD1 (gene 4985) (P41143 whole entry, looked up): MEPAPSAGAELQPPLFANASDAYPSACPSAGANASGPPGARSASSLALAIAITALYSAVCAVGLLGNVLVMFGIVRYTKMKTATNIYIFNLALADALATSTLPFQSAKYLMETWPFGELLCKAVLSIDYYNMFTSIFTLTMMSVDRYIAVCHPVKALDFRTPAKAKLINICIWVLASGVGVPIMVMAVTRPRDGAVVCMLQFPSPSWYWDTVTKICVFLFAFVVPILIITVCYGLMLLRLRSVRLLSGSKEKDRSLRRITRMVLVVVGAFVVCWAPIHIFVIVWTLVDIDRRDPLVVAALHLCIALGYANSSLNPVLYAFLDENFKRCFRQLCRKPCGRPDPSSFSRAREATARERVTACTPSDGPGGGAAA
row,SMILES,outcome
1,ClC1=C(Cl)C2(Cl)C3C(Cl)C(Cl)CC3C1(Cl)C2(Cl)Cl (stereo not drawn),inactive
2,CSC(C)(C)C=NO,inactive
3,CCCCN(CCCC)SN(C)C(=O)Oc1cccc2c1OC(C)(C)C2,inactive
4,O=C(O)C1C(C(=O)O)C2(Cl)C(Cl)=C(Cl)C1(Cl)C2(Cl)Cl (stereo not drawn),inactive
5,CC(C)(C)OOC(C)(C)C,inactive

# Molecular target: human Thromboxane A2 Receptor (TXA2), TBXA2R (gene 6915) (UniProt P21731)
# Assay: NVS_GPCR_hTXA2: NovaScreen (NVS) G Protein-Coupled Receptor Assay for human Thromboxane A2 Receptor (TXA2) (AID 2283282);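 also: actives reduce bound radioligand signal relative to DMSO baseline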
# Procedure, shortened: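 Human platelet-derived receptor preparation incubated with test chemical and radiolabelled ligand for 1 hour, cell-free. Bound label was separated by filtration and counted; displacement relative to DMSO controls gave activity, screened at 25 uM, then titrated.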
# Chain of human Thromboxane A2 Receptor (TXA2), TBXA2R (gene 6915) (P21731 whole entry, looked up): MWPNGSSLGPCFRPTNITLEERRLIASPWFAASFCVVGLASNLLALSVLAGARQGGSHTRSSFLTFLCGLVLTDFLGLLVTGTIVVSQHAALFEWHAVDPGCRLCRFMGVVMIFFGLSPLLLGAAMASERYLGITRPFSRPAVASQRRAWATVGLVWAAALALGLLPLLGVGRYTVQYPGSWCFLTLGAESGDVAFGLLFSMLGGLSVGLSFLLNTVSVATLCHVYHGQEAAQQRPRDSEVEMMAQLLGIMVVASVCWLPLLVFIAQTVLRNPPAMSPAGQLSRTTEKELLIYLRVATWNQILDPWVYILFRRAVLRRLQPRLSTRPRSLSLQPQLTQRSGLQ
SMILES,outcome,AC50
Cc1ccc2c(c1N)C(=O)c1ccccc1C2=O,inactive,–
N#Cc1ccc(O)cc1,inactive,–
CC(=O)c1ccc(-c2ccccc2)cc1,inactive,–
CSC(C)(C)C=NO,inactive,–
C/C(=N\NC(=O)Nc1cc(F)cc(F)c1)c1ncccc1C(=O)O,inactive,–
N#Cc1c(-c2ccc(Cl)cc2)[nH]c(C(F)(F)F)c1Br,–,4.66 µM (active)

# Molecular target: human Opioid Receptor Mu (Opiate Mu), OPRM1 (gene 4988) (UniProt P35372)
# Assay: NVS_GPCR_hOpiate_mu: NovaScreen (NVS) G Protein-Coupled Receptor Assay for human Opioid Receptor Mu (Opiate Mu) (AID 2283290);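 also: hits lower bound tracer signal versus DMSO meaning displacement of the ligand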
# Procedure, shortened: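 Radioligand displacement binding on membranes from CHO cells expressing the receptor, 2.5 h after dosing, filter-based scintillation counting; loss of signal vs DMSO baseline. Screened in duplicate at 25 uM, actives then run in concentration series.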
# Chain of human Opioid Receptor Mu (Opiate Mu), OPRM1 (gene 4988) (P35372 whole entry, looked up): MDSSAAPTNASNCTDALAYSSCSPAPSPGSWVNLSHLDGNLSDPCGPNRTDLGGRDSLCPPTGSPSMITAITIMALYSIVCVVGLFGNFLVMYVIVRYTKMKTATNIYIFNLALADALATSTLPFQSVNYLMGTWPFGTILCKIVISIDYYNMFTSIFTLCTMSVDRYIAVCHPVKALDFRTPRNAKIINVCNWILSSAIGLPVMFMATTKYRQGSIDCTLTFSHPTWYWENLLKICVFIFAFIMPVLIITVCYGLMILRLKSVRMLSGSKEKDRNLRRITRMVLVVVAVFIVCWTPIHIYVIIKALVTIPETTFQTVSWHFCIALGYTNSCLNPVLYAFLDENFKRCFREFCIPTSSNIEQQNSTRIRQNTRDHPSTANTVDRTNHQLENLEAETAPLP
SMILES,outcome,AC50
CCCN(CCC)c1c([N+](=O)[O-])cc(C(C)C)cc1[N+](=O)[O-],inactive,–
CSC(C)(C)C=NO,inactive,–
CCOP(=S)(OCC)SCS(=O)(=O)CC,inactive,–
CC1(C)CN=C(NN=C(/C=C/c2ccc(C(F)(F)F)cc2)/C=C/c2ccc(C(F)(F)F)cc2)NC1,–,6.5 µM (active)
O=c1ssc(Cl)c1Cl,–,0.885 µM (active)
Nc1ccc2ccccc2c1,inactive,–
c1cc2c3c(cccc3c1)CC2,inactive,–
Cc1ccc(O)cc1C,inactive,–
CCCCN(CCCC)SN(C)C(=O)Oc1cccc2c1OC(C)(C)C2,inactive,–
CCC(C)(C)c1ccc(O)cc1,–,6.43 µM (active)
OCC1CO1 (stereo not drawn),inactive,–
N#Cc1c(-c2ccc(Cl)cc2)[nH]c(C(F)(F)F)c1Br,inactive,–
